Activity calls are given as the source filed them. How the source made its calls: active means hit-call score of the fitted dose curve at least 0.9, where 1 is the maximum; inactive means score below 0.9.
Legend:
[1] = ATG_CRE_CIS: Attagene CIS-FACTORIAL HepG2 Assay for human cAMP Responsive Element (CRE) binding protein 3 (AID 2282926); details: HepG2 CRE cis-reporter, Attagene multiplexed mRNA; actives raise or lower the signal
Outline: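 HepG2 cells transiently transfected with cis-element-driven multiple reporter transcription units; CRE reporter mRNA measured 24 h after dosing by RT-PCR, 6-FAM labelling, HpaI digestion and capillary electrophoresis. Bidirectional fit versus DMSO baseline.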

[2] = biological target: CCAAT/enhancer-binding protein beta (Homo sapiens) (UniProt P17676); test: ATG_C_EBP_CIS: Attagene CIS-FACTORIAL HepG2 Assay for human CCAAT/Enhancer Binding Protein (C/EBP) beta (AID 2282927); details: HepG2 Attagene cis-factorial transcription factor reporter; actives raise or lower the signal
Outline: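 Changes in reporter mRNA, rather than exogenous chimeric receptor activity, reflect native C/EBP signalling in transfected HepG2 cells dosed for 24 h; transcripts are detected by RT-PCR and capillary electrophoresis.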

[3] = ATG_CMV_CIS: Attagene CIS-FACTORIAL HepG2 Assay for human CMV (Internal Marker) (AID 2282928); details: HepG2 CMV promoter reporter, transcription factor profiling; actives raise or lower the signal;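 further: endpoint acts as a background internal control marker rather than a target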
Outline: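 Endogenous transcription factor activity read in HepG2 via transfected cis-promoter reporter units. After 24 h dosing, reporter mRNA measured by RT-PCR/capillary electrophoresis; gain or loss of signal fit relative to DMSO.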

[4] = ATG_DR4_LXR_CIS: Attagene CIS-FACTORIAL HepG2 Assay for human Liver X Receptor (LXR), DR4 submotif (AID 2282929); details: HepG2 Attagene DR4 cis-reporter, mRNA transcription; actives raise or lower the signal
Outline: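 Fluorescence intensity of labelled reporter cDNA fragments, separated by capillary electrophoresis, gives the signal. HepG2 cells bearing cis-regulated reporter constructs were treated 24 h; activity fitted bidirectionally relative to DMSO negative control.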

[5] = biological target: Aryl hydrocarbon receptor (Homo sapiens) (UniProt P35869); test: ATG_Ahr_CIS: Attagene CIS-FACTORIAL HepG2 Assay for human Aryl Hydrocarbon Receptor (Ahr) (AID 2282930); details: HepG2 AhR cis-factorial reporter transcription; actives raise or lower the signal
Outline: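 HepG2, transient MRTU (cis) transfection, 24 h exposure. RNA → cDNA → PCR → 6-FAM primer extension → HpaI 2 h 37 C → CE. Fit: bidirectional, DMSO baseline.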

[6] = ATG_AP_1_CIS: Attagene CIS-FACTORIAL HepG2 Assay for human Activator Protein 1 (AP-1) (AID 2282931); details: HepG2 Attagene cis-factorial AP-1 reporter mRNA; actives raise or lower the signal
Outline: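 Multiplexed HepG2 reporter assay, 24 h dosing. mRNA induction detected by RT-PCR plus capillary electrophoresis. Activity fitted in both directions against DMSO.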

[7] = ATG_AP_2_CIS: Attagene CIS-FACTORIAL HepG2 Assay for human Activator Protein 2 (AP-2) (AID 2282932); details: HepG2 AP-2 cis-reporter, Attagene transcription factor profiling; actives raise or lower the signal
Outline: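 Step one: transient transfection of HepG2 with reporter transcription units. Step two: 24 h chemical exposure. Step three: RNA extraction, RT-PCR, labelled fragment analysis by capillary electrophoresis; DMSO serves as baseline.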

[8] = ATG_BRE_CIS: Attagene CIS-FACTORIAL HepG2 Assay for human Bone Morphogenetic Protein (BMP) Response Element (BRE) (AID 2282933); details: HepG2 BMP response element reporter, Attagene transcription factor profiling; actives raise or lower the signal
Outline: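 Gain- or loss-of-signal was derived by bidirectional fitting against DMSO controls. The signal came from reporter mRNA, measured by RT-PCR and capillary electrophoresis, in HepG2 cells transiently carrying multiple reporter units and dosed for 24 h.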

[9] = biological target: Transcription factor E2F1 (Homo sapiens) (UniProt Q01094); test: ATG_E2F_CIS: Attagene CIS-FACTORIAL HepG2 Assay for human E2F Transcription Factor 1 (AID 2282935); details: HepG2 Attagene cis-reporter, E2F reporter RNA transcripts; actives raise or lower the signal
Outline: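 Total RNA from 24 h-treated, reporter-transfected HepG2 cells undergoes DNase I treatment, oligo(dT) reverse transcription, PCR and 6-FAM primer extension before capillary electrophoresis.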

[10] = ATG_E_Box_CIS: Attagene CIS-FACTORIAL HepG2 Assay for human Enhancer Box (E-box) (AID 2282936); details: HepG2 E-box cis-reporter transcription, actives raise or lower the signal
Outline: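 DMSO served as negative control and baseline for bidirectional fitting. Human hepatoma HepG2 cells, transiently transfected with cis-reporter constructs, were dosed 24 h; reporter mRNA read by RT-PCR and capillary electrophoresis.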

[11] = ATG_M_61_CIS: Attagene CIS-FACTORIAL HepG2 Assay for M61 Transcription Factor (Internal Marker) (AID 2282937); details: HepG2 Attagene CIS-FACTORIAL M61 internal marker reporter; actives raise or lower the signal
Outline: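 Endogenous transcription factor activity in HepG2 is read through transiently transfected cis-element reporter units. After 24 h dosing, RNA undergoes reverse transcription, PCR and primer extension with 6-FAM before capillary electrophoresis; DMSO-referenced bidirectional fit.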

[12] = ATG_EGR_CIS: Attagene CIS-FACTORIAL HepG2 Assay for human Early Growth Response 1 (EGR1) (AID 2282938); details: HepG2 Attagene CIS-FACTORIAL EGR reporter mRNA; actives raise or lower the signal
Outline: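 Activity is taken as induction or loss of reporter mRNA versus DMSO, fitted bidirectionally. Transcripts from cis-regulated reporter units in transiently transfected HepG2 were measured after 24 h by RT-PCR with capillary electrophoresis.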

[13] = ATG_Ets_CIS: Attagene CIS-FACTORIAL HepG2 Assay for human Erythroblast Transformation Specific (ETS) (AID 2282941); details: HepG2 ETS cis-reporter transcription, actives raise or lower the signal
Outline: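 Steps: transfect HepG2 with multiple reporter units; treat compound 24 h; isolate RNA, DNase-treat, reverse-transcribe; PCR-amplify, label with 6-FAM, digest with HpaI; separate by capillary electrophoresis. Activity fitted both directions versus DMSO.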

[14] = ATG_FoxO_CIS: Attagene CIS-FACTORIAL HepG2 Assay for human Forkhead box O (FoxO) (AID 2282943); details: HepG2 Attagene cis-reporter, FoxO element, mRNA; actives raise or lower the signal
Outline: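 Human hepatoma HepG2 cells carry transiently introduced reporter transcription units controlled by cis promoter elements. Chemical treatment lasted 24 h, and mRNA signal was compared with DMSO.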

[15] = ATG_GATA_CIS: Attagene CIS-FACTORIAL HepG2 Assay for human GATA Binding Protein (AID 2282944); details: HepG2 GATA cis-element reporter, Attagene multiplex mRNA; actives raise or lower the signal
Outline: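 DMSO serves as negative control and baseline for bidirectional fitting of reporter mRNA changes. HepG2 cells bearing transiently transfected cis-promoter reporters were exposed 24 h; transcripts detected via RT-PCR and capillary electrophoresis.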

[16] = ATG_GLI_CIS: Attagene CIS-FACTORIAL HepG2 Assay for human Zinc Finger Protein GLI1 (AID 2282945); details: HepG2, Attagene cis-factorial reporter mRNA, GLI element; actives raise or lower the signal
Outline: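 Bidirectional curve fits relative to DMSO, using reporter mRNA levels from RT-PCR plus capillary electrophoresis. Cells were HepG2 transiently carrying cis-regulated reporter constructs, harvested 24 h after dosing.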

[17] = biological target: Retinoic acid receptor alpha (Homo sapiens) (UniProt P10276); test: ATG_DR5_RAR_CIS: Attagene CIS-FACTORIAL HepG2 Assay for human Retinoic Acid Receptor Alpha (RARE), DR5 submotif (AID 2282934); details: HepG2 Attagene cis-factorial RARE DR5 reporter, mRNA; actives raise or lower the signal
Outline: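 HepG2, transient cis-reporter transfection, 24 h exposure. mRNA readout: RT-PCR, FAM label, HpaI cut, capillary electrophoresis. DMSO baseline, gain/loss fitting.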

[18] = ATG_M_19_CIS: Attagene CIS-FACTORIAL HepG2 Assay for M19 Transcription Factor (Internal Marker) (AID 2282939); details: HepG2 Attagene CIS-FACTORIAL M19 internal marker reporter; actives raise or lower the signal
Outline: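 Following a 24 h exposure, RNA from transfected HepG2 cells was reverse-transcribed, PCR-amplified with reporter-specific primers, end-labelled with 6-FAM and HpaI-digested before capillary separation. Values represent gain or loss versus DMSO.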

[19] = ATG_ERE_CIS: Attagene CIS-FACTORIAL HepG2 Assay for Estrogen Response Element (ERE) (AID 2282940); details: HepG2 ERE cis-reporter, Attagene RNA transcript; actives raise or lower the signal
Outline: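 HepG2, transient cis-reporter units, 24 h exposure. RNA isolated, oligo(dT) RT, reporter-specific PCR, FAM extension, HpaI cut, CE detection. Gain/loss-of-signal vs DMSO.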

[20] = biological target: Hepatocyte nuclear factor 3-beta (Homo sapiens) (UniProt Q9Y261); test: ATG_FoxA2_CIS: Attagene CIS-FACTORIAL HepG2 Assay for human Forkhead box A2 (FOXA2) (AID 2282942); details: HepG2 cis-reporter transcription factor activity, 24 h; actives raise or lower the signal
Outline: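 Reporter transcript induction is measured by fluorescence after capillary electrophoresis of RT-PCR products from HepG2 cells exposed 24 h. Cis-regulated reporter units report endogenous factor activity; curves fitted both directions against DMSO.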

CCAAT/enhancer-binding protein beta (Homo sapiens), sequence (P17676 whole entry, looked up): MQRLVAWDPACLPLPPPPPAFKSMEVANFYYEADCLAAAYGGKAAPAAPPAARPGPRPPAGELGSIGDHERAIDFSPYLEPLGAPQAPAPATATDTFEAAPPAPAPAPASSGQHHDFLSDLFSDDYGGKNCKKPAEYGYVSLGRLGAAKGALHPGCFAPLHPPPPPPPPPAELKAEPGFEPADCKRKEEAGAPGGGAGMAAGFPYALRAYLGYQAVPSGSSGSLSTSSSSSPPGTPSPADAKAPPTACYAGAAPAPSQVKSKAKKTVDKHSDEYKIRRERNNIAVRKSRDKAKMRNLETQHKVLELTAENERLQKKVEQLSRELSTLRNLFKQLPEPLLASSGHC
Hepatocyte nuclear factor 3-beta (Homo sapiens), sequence (Q9Y261 whole entry, looked up): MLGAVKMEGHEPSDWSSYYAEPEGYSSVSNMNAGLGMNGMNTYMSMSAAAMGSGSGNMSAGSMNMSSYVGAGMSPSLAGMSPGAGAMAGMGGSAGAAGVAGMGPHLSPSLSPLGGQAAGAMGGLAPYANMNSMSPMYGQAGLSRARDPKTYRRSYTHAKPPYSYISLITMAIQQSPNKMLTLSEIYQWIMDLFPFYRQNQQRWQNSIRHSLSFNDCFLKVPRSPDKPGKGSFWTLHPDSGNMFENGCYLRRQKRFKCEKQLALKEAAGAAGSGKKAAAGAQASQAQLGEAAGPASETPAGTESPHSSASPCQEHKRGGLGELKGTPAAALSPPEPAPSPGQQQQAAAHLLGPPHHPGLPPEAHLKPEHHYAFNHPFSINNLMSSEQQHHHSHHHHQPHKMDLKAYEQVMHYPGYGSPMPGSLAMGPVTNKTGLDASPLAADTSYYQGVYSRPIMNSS
Transcription factor E2F1 (Homo sapiens), sequence (Q01094 whole entry, looked up): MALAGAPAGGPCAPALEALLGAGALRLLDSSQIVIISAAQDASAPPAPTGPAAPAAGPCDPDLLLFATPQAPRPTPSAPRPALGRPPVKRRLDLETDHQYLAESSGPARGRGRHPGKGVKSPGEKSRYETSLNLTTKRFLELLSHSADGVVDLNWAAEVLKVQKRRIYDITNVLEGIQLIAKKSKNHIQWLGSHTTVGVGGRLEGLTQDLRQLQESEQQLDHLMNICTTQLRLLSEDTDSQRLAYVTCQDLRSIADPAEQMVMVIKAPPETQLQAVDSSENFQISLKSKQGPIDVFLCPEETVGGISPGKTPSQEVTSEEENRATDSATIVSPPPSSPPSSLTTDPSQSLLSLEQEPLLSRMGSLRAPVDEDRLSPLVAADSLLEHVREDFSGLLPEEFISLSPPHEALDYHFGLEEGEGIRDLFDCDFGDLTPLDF
Aryl hydrocarbon receptor (Homo sapiens), sequence (P35869 whole entry, looked up): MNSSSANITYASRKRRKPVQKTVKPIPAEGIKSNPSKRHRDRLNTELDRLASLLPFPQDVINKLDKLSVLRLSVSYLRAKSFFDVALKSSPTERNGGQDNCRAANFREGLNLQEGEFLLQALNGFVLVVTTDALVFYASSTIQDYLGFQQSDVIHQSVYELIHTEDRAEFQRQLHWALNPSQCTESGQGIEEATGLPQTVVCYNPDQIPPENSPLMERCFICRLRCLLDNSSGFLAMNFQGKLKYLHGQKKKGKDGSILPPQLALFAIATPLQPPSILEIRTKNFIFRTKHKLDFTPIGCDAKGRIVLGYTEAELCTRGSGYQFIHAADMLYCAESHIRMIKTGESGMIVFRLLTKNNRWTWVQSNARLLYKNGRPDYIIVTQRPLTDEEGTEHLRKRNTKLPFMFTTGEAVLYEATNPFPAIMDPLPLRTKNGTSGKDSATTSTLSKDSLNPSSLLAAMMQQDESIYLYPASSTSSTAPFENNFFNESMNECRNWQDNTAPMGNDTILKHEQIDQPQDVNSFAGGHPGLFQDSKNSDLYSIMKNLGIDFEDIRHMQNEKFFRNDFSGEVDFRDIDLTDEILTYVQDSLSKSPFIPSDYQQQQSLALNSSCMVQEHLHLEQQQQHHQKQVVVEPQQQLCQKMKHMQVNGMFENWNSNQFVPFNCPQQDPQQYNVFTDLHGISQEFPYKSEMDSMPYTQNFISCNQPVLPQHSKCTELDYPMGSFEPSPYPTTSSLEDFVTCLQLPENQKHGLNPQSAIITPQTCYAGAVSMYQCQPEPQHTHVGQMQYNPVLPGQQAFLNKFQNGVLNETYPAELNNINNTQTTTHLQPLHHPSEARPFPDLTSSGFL
Retinoic acid receptor alpha (Homo sapiens), sequence (P10276 whole entry, looked up): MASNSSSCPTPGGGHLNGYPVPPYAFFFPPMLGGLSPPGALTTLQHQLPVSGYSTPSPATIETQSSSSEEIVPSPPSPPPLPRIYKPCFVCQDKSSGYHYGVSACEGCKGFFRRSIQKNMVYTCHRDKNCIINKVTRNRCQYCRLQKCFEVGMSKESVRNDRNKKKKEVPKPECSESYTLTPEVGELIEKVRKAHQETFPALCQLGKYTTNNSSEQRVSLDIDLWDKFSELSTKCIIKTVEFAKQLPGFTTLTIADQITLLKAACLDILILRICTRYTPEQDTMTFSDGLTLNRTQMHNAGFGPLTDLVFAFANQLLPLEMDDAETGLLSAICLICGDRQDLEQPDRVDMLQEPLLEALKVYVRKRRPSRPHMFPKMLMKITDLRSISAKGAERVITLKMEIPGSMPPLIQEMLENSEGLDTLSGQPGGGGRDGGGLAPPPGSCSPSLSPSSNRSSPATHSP

## C=Cc1ccc(C)cc1
[1]
  outcome: inactive
[2]
  outcome: inactive
[3]
  outcome: inactive
[4]
  outcome: inactive
[5]
  outcome: inactive
[6]
  outcome: inactive
[7]
  outcome: inactive
[8]
  outcome: inactive
[9]
  outcome: inactive
[10]
  outcome: inactive
[11]
  outcome: inactive
[12]
  outcome: inactive
[13]
  outcome: inactive
[14]
  outcome: inactive
[15]
  outcome: inactive
[16]
  outcome: inactive

## CCN(CCN)c1cccc(C)c1
[1]
  outcome: inactive
[2]
  outcome: inactive
[3]
  outcome: inactive
[4]
  outcome: inactive
[5]
  AC50: 50 µM (active)
[6]
  outcome: inactive
[7]
  outcome: inactive
[17]
  outcome: inactive
[10]
  outcome: inactive
[11]
  outcome: inactive
[12]
  outcome: inactive
[18]
  outcome: inactive
[19]
  outcome: inactive
[13]
  outcome: inactive
[20]
  outcome: inactive
[14]
  outcome: inactive
[16]
  outcome: inactive

## CCCCC(CC)COC(C)=O (stereo unspecified)
[1]
  outcome: inactive
[2]
  outcome: inactive
[3]
  outcome: inactive
[4]
  outcome: inactive
[5]
  outcome: inactive
[6]
  outcome: inactive
[7]
  outcome: inactive
[17]
  outcome: inactive
[9]
  outcome: inactive
[10]
  outcome: inactive
[11]
  outcome: inactive
[12]
  outcome: inactive
[18]
  outcome: inactive
[20]
  outcome: inactive
[14]
  outcome: inactive
[16]
  outcome: inactive

## CC(C)(C)c1ccc(C(=O)O)cc1
[1]
  outcome: inactive
[2]
  outcome: inactive
[3]
  outcome: inactive
[4]
  outcome: inactive
[5]
  outcome: inactive
[6]
  outcome: inactive
[7]
  outcome: inactive
[10]
  outcome: inactive
[11]
  outcome: inactive
[12]
  outcome: inactive
[18]
  outcome: inactive
[13]
  outcome: inactive
[14]
  outcome: inactive
[15]
  outcome: inactive
[16]
  outcome: inactive

## C=C(C)C(=O)OCCOCCOCCOCCOC(=O)C(=C)C
[1]
  outcome: inactive
[2]
  outcome: inactive
[3]
  outcome: inactive
[4]
  outcome: inactive
[5]
  outcome: inactive
[6]
  outcome: inactive
[7]
  outcome: inactive
[8]
  outcome: inactive
[9]
  outcome: inactive
[10]
  outcome: inactive
[11]
  outcome: inactive
[12]
  outcome: inactive
[18]
  outcome: inactive
[13]
  outcome: inactive
[20]
  outcome: inactive
[14]
  outcome: inactive
[15]
  outcome: inactive
[16]
  outcome: inactive

## C=CC(=O)OCCC#N
[1]
  outcome: inactive
[2]
  outcome: inactive
[3]
  AC50: 100 µM (active)
[4]
  AC50: 40.5 µM (active)
[5]
  outcome: inactive
[6]
  outcome: inactive
[7]
  AC50: 21.6 µM (active)
[8]
  AC50: 26.7 µM (active)
[9]
  outcome: inactive
[10]
  outcome: inactive
[11]
  outcome: inactive
[12]
  AC50: 82.6 µM (active)
[18]
  outcome: inactive
[13]
  AC50: 35.9 µM (active)
[20]
  outcome: inactive
[14]
  AC50: 100 µM (active)
[15]
  outcome: inactive
[16]
  AC50: 145 µM (active)

## CCCCCCCCCCCCCCCC(=O)OC/C=C(C)/C=C/C=C(C)/C=C/C1=C(C)CCCC1(C)C
[1]
  outcome: inactive
[2]
  outcome: inactive
[3]
  outcome: inactive
[4]
  outcome: inactive
[5]
  outcome: inactive
[6]
  outcome: inactive
[7]
  outcome: inactive
[8]
  outcome: inactive
[9]
  outcome: inactive
[10]
  outcome: inactive
[11]
  outcome: inactive
[12]
  outcome: inactive
[18]
  outcome: inactive
[13]
  outcome: inactive
[20]
  outcome: inactive
[14]
  outcome: inactive
[15]
  outcome: inactive
[16]
  outcome: inactive

## BrCc1cccc(Oc2ccccc2)c1
[1]
  outcome: inactive
[2]
  outcome: inactive
[3]
  outcome: inactive
[4]
  AC50: 159 µM (active)
[5]
  outcome: inactive
[6]
  outcome: inactive
[7]
  outcome: inactive
[8]
  outcome: inactive
[9]
  outcome: inactive
[10]
  outcome: inactive
[11]
  outcome: inactive
[12]
  outcome: inactive
[18]
  outcome: inactive
[13]
  outcome: inactive
[20]
  outcome: inactive
[14]
  outcome: inactive
[15]
  outcome: inactive
[16]
  outcome: inactive
